In PubChem BioAssay (NCATS):
Records with an inconclusive call do not appear. Calls of active or inactive are those of the source. Unless noted, the call rests on the fitted dose curve.

How the values were obtained:
[1] = molecular target: Alpha-galactosidase (Coffea arabica) (UniProt Q42656); test: Counterscreen for Glucocerebrosidase Inhibitors: qHTS Assay for Coffee Bean alpha-Galactosidase at pH 5.9 (AID 998; active means well fitted curve in the direction sought with a large enough effect; an effect the other way counts as inactive or inconclusive)
Sequence of Alpha-galactosidase (Coffea arabica) (Q42656 whole entry, looked up): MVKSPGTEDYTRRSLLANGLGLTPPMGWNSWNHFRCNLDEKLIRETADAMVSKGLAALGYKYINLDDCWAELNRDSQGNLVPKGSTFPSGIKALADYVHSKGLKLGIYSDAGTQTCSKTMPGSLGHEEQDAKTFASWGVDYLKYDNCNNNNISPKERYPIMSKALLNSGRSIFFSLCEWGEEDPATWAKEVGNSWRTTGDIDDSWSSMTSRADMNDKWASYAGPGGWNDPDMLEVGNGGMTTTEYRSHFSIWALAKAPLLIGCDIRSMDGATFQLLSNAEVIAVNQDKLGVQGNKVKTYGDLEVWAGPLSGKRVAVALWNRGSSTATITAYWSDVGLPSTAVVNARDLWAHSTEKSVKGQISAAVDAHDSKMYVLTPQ
Procedure, shortened: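 In 50 mM citric acid pH 5.9 with 0.005% Tween-20, coffee bean enzyme hydrolyses 80 uM 4-MU alpha-D-galactopyranoside over 20 min at RT. Activity is normalized to controls; AC50 comes from Hill-modelled concentration-response data.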

[2] = Validation screen for inhibitors of Lassa infection (AID 463096); further: potency means the concentration at half of the fitted maximal effect
[3] = molecular target: Chromobox protein homolog 1 (Homo sapiens) (UniProt P83916); test: qHTS Validation Assay for Inhibitors of HP1-beta Chromodomain Interactions with Methylated Histone Tails (AID 488953; active means well fitted curve in the direction sought with a large enough effect; an effect the other way counts as inactive or inconclusive; further: nearly all actives have a fitted effect of over 50% in size; further: potency means the concentration at half of the fitted maximal effect)
Sequence of Chromobox protein homolog 1 (Homo sapiens) (P83916 whole entry, looked up): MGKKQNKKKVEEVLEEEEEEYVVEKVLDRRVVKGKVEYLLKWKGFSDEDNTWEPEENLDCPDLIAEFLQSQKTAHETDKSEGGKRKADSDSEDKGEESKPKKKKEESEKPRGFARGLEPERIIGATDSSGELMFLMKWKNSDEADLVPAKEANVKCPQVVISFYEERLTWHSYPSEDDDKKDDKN
Procedure, shortened: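 AlphaScreen proximity signal from streptavidin donor and nickel chelate acceptor beads (final 10 ug/mL) after 30 min dark incubation. Compounds had 30 min at room temperature with preformed complex of 50 nM HP1-beta and 50 nM b-H3(1-18)K9me3 in PBS pH 7.4 with 0.01% Tween-20.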

[4] = Inducers of the Endoplasmic Reticulum Stress Response (ERSR) in human glioma: Validation (AID 504836; active means well fitted curve in the direction sought with a large enough effect; an effect the other way counts as inactive or inconclusive)
Procedure, shortened: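 Stably transfected U87-MG human glioma cells carrying a GRP78-based luminescent sensor were seeded at 1000 cells/well, pin-dosed with compounds and incubated 16 h. Luciferase reagent was then added, and end-point luminescence was read after 10 min at room temperature.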

[5] = qHTS for Inhibitors of the Functional Ribonucleoprotein Complex (vRNP) of Lassa (LASV) Arenavirus: LASV Primary Screen - GLuc reporter signal (AID 1347082; calls by dose curve; tested in HEK293 reporter line; further: series mostly up to about 57 µM; nearly all actives have a fitted effect of over 60% in size)
[6] = qHTS for Inhibitors of the Functional Ribonucleoprotein Complex (vRNP) of Lassa (LASV) Arenavirus: Viability assay - alamar blue signal for LASV Primary Screen (AID 1347083; calls by dose curve; tested in HEK293 reporter line; further: series mostly up to about 57 µM; nearly all actives have a fitted effect of over 80% in size)
[7] = qHTS for Inhibitors of the Functional Ribonucleoprotein Complex (vRNP) of Lymphocytic Choriomeningitis Arenaviruses (LCMV): Viability assay - alamar blue signal for LCMV Primary Screen (AID 1347085; calls by dose curve; tested in HEK293 reporter line; further: series mostly up to about 57 µM; nearly all actives have a fitted effect of over 80% in size)
[8] = molecular target: Nucleoprotein (Lymphocytic choriomeningitis virus (strain Armstrong)) (UniProt P09992); test: qHTS for Inhibitors of the Functional Ribonucleoprotein Complex (vRNP) of Lymphocytic Choriomeningitis Arenaviruses (LCMV): LCMV Primary Screen - GLuc reporter signal (AID 1347086); further: series mostly up to about 57 µM; nearly all actives have a fitted effect of over 70% in size
Sequence of Nucleoprotein (Lymphocytic choriomeningitis virus (strain Armstrong)) (P09992 whole entry, looked up): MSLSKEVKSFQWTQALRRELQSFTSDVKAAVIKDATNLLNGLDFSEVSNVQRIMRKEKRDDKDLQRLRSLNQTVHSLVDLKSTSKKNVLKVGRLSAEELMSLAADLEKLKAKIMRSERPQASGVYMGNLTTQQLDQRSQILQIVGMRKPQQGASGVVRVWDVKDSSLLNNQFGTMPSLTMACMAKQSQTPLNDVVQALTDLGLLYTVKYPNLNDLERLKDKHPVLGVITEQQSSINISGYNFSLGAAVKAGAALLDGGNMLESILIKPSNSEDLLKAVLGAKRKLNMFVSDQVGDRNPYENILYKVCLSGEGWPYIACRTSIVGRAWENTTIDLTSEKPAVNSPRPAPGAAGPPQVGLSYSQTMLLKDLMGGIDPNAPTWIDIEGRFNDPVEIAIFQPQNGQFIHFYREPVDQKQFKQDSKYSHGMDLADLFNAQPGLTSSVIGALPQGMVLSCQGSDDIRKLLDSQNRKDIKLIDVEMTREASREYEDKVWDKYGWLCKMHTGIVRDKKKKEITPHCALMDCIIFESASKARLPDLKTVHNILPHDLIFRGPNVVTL

[9] = molecular target: Cytochrome P450 3A4 (Homo sapiens) (UniProt P08684); test: qHTS Assay for Activators of Cytochrome P450 3A4 (AID 885; active means well fitted curve in the direction sought with a large enough effect; an effect the other way counts as inactive or inconclusive; further: nearly all actives have a fitted effect of over 65% in size)
Sequence of Cytochrome P450 3A4 (Homo sapiens) (P08684 whole entry, looked up): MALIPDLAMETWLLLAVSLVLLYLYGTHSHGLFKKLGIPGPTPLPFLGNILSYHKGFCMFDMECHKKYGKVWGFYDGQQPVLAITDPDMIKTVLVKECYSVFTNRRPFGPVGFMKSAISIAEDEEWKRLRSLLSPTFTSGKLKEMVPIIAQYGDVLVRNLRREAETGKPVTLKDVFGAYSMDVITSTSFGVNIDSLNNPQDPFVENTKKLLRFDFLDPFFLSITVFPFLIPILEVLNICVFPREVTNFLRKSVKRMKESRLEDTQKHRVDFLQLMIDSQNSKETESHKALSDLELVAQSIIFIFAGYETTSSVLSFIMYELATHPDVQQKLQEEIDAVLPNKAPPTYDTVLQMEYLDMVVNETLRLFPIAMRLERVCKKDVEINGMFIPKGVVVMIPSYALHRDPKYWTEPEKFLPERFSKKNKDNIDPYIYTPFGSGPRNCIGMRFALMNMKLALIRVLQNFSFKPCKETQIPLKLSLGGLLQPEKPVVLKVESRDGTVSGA
Procedure, shortened: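 Activators are scored by enhanced luminescence from CYP3A4 conversion of luciferin-PPXE (25uM, equal to KM) to luciferin, after 60 min at RT with an NADPH-regenerating system.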

[10] = molecular target: Alpha-galactosidase (Coffea arabica) (UniProt Q42656); test: Counterscreen for Glucocerebrosidase Inhibitors: qHTS Assay for Coffee Bean alpha-Galactosidase at pH 4.5 (AID 957; active means well fitted curve in the direction sought with a large enough effect; an effect the other way counts as inactive or inconclusive; further: series mostly up to about 77 µM)
Procedure, shortened: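 Fluorogenic qHTS at pH 4.5 (citrate buffer with Tween-20): 2 nM enzyme, 80 uM 4-MU-alpha-galactoside substrate, compound titrated 0.7 nM to 77 uM, 20 min room temperature. Glycine/NaOH stop; 4-MU read Ex 365/Em 440; Hill-equation AC50 against no-enzyme and enzyme controls.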

[11] = MultiTox-Fluor Cytotoxicity Assay - LYMP1-003 - Dead Cells (AID 961; active means well fitted curve in the direction sought with a large enough effect; an effect the other way counts as inactive or inconclusive;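 further: cells exposed to compound for 16 h at 37 °C; nearly all actives have a fitted effect of over 70% in size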; further: potency means the concentration at half of the fitted maximal effect)
Procedure, shortened: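 LYMP1-003 lymphoblastoid, 2500 cells/well, 5 hr settle then 16 hr cpd at 37 C; MultiTox-Fluor reagent 60 min RT; Ex/Em 485/520 dead-cell signal; norm. DMSO = 0%, 15 uM tetraoctylammonium bromide = 100%; Hill AC50.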

[12] = molecular target: M-phase phosphoprotein 8 (Homo sapiens) (UniProt Q99549); test: qHTS Validation Assay for Inhibitors for MPP8 Chromodomain Interactions with Methylated Histone Tails (AID 488949; active means well fitted curve in the direction sought with a large enough effect; an effect the other way counts as inactive or inconclusive; further: nearly all actives have a fitted effect of over 55% in size; further: potency means the concentration at half of the fitted maximal effect)
Sequence of M-phase phosphoprotein 8 (Homo sapiens) (Q99549 whole entry, looked up): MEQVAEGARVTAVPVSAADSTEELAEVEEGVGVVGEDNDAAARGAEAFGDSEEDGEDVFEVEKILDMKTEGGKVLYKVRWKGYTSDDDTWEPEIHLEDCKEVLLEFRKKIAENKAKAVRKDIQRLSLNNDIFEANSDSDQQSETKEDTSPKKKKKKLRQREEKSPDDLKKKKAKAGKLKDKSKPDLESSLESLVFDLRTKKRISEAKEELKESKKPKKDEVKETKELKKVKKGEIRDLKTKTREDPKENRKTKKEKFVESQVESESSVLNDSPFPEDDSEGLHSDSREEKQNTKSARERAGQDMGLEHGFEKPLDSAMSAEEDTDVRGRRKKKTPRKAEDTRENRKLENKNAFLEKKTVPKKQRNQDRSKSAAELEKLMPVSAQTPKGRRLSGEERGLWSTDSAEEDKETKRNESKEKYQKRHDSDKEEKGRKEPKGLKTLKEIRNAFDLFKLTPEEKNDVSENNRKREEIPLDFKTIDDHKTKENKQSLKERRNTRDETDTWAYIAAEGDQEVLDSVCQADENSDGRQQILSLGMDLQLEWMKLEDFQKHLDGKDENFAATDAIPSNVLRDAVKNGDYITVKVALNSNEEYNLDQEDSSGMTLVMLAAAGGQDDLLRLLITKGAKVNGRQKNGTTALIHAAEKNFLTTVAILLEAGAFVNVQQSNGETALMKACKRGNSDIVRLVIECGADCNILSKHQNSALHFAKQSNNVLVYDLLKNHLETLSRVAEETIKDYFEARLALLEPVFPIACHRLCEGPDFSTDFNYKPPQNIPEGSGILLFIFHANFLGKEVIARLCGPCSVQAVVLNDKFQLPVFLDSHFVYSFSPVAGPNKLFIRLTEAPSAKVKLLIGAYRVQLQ
Procedure, shortened: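 AlphaScreen proximity signal from streptavidin donor and Ni-chelate acceptor beads (10 ug/mL each) reported binding of MPP8 to trimethyl-K9 H3(1-18) peptide, both at 50 nM. The complex formed 30 min before a 30 min compound exposure at room temperature, in PBS pH 7.4.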

[13] = molecular target: Nuclear receptor subfamily 1 group I member 3 (Homo sapiens) (UniProt Q14994); test: Primary qHTS for antagonist of constitutive androstane receptor (CAR) against the NCATS DSHEA and TCM libraries (AID 1794836; active means well fitted curve in the direction sought with a large enough effect; an effect the other way counts as inactive or inconclusive; further: series mostly up to about 40 µM)
Sequence of Nuclear receptor subfamily 1 group I member 3 (Homo sapiens) (Q14994 whole entry, looked up): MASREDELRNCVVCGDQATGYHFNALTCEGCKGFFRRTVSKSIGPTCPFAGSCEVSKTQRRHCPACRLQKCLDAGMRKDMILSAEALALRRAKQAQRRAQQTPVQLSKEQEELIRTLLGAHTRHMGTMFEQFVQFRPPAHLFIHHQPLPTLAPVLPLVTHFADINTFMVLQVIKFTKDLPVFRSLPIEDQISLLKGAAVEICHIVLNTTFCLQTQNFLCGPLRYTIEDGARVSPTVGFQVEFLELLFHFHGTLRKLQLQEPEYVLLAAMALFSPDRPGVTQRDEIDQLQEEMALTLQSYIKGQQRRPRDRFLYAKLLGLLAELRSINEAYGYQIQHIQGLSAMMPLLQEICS
Procedure, shortened: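 HepG2 cells stably carrying hCAR and a CYP2B6 luciferase reporter (2,500 cells/well) attached for 5 h, then received compounds with 48 uM CITCO for 24 h at 37C. ONE-Glo luminescence read antagonism; CellTiter-Fluor (405/540 nm) gave viability.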

[14] = molecular target: Cytochrome P450 3A4 (Homo sapiens) (UniProt P08684); test: qHTS Assay for Inhibitors and Substrates of Cytochrome P450 3A4 (AID 884; active means well fitted curve in the direction sought with a large enough effect; an effect the other way counts as inactive or inconclusive; further: nearly all actives have a fitted effect of over 50% in size; further: potency means the concentration at half of the fitted maximal effect)
Procedure, shortened: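 Luminescent readout of luciferin produced by CYP3A4 (20 nM) dealkylation of Luciferin-PPXE, 25 uM (its KM). NADPH-driven reaction ran 60 min at RT after 10 min compound preincubation; data scaled to 57 uM ketoconazole as 100% inhibition.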

[15] = Cell Viability - BJ (AID 421); conditions: BJ fibroblast viability, qHTS;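 further: potency means the concentration at half of the fitted maximal effect; cells exposed to compound for 40 hours at 37 °C before readout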
Procedure, shortened: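 Cytotoxicity in human BJ foreskin fibroblasts is scored as loss of cellular ATP after a 40-hour exposure, measured by luciferase luminescence. Controls are DMSO and 100 uM tamoxifen.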

[16] = Cell Viability - Hek293 (AID 427;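 active means compounds whose dose-response curve shows a full or clear partial loss of cell viability, called from curve shape rather than a numeric limit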;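 further: potency means the concentration at half of the fitted maximal effect; cells exposed to compound for 40 hours at 37 °C before reading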); conditions: qHTS
Procedure, shortened: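 qHTS, human embryonic kidney (adenovirus-transformed) cells; 40 hr cpd, 37 °C; CellTiter-Glo ATP luminescence. Norm: DMSO = 0, 100 uM tamoxifen = 100% inhibition. Hill-fit AC50.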

[17] = Cell Viability - HepG2 (AID 433); conditions: qHTS;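 further: potency means the concentration at half of the fitted maximal effect; potency for ATP loss meaning cytotoxicity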
Procedure, shortened: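 Cytotoxicity read as ATP loss (CellTiter-Glo luminescence) after 40 hr compound exposure of HepG2, 1500 cells/well, 37 °C. AC50 by Hill equation; 0% set by DMSO, 100% inhibition by 100 uM tamoxifen.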

[18] = Cell Viability - MRC5 (AID 434); conditions: MRC5 lung fibroblast viability, qHTS;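 further: potency means the concentration at half of the fitted maximal effect; cells exposed to compound for 40 hours at 37 °C; potency reflects cytotoxicity seen as loss of intracellular ATP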
Procedure, shortened: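 Decrease in intracellular ATP, quantified by luciferase light output, reflects compound toxicity toward MRC5 cells exposed for 40 hr in complete culture medium. Concentration-response curves, scaled between DMSO and 100 uM tamoxifen, gave AC50 values.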

[19] = Cell Viability - SK-N-SH (AID 435); conditions: SK-N-SH neuroblastoma cell viability qHTS; further: potency means the concentration at half of the fitted maximal effect
Procedure, shortened: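 qHTS cytotoxicity: CellTiter-Glo ATP luminescence after 40 h compound exposure of human neuroblastoma SK-N-SH cells at 37 °C. AC50 derived by Hill-equation fitting, with DMSO as basal and 100 uM tamoxifen as full inhibition.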

[20] = Cell Viability - HUV-EC-C (AID 542; active means well fitted curve in the direction sought with a large enough effect; an effect the other way counts as inactive or inconclusive; further: nearly all actives have a fitted effect of over 35% in size)
Procedure, shortened: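 CellTiter-Glo luminescence measured ATP loss in HUV-EC-C cells (1000/well) after 40 hr compound exposure at 37 °C, in complete culture medium. Concentration-response data were Hill-fitted to give AC50.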

Measured: Potency

Nc1nc2[nH]c(=O)cnc2c(=O)[nH]1
active: [3] 9.5 nM
inactive: [1] | [2] | [4] | [5] | [6] | [7] | [8]

CC(C)(C)c1ccc(S(=O)(=O)/C=C/C#N)cc1
active: [2] 11.2 µM
inactive: [5] | [6] | [7] | [8]

Oc1ccccc1O
inactive: [9] | [10] | [1] | [2] | [4] | [5] | [6] | [7] | [8]
active: [11] 12.6 µM | [12] 79.4 µM

COc1ccc(C(C)=O)c(O)c1
inactive: [5] | [6] | [7] | [8] | [13]

CCCCCCCCCC=O
inactive: [5] | [6] | [7] | [8] | [13]

C[C@@]12C[C@@]3(O)O[C@@H](O1)[C@]1(COC(=O)c4ccccc4)[C@@H]3C[C@@]12O[C@@H]1O[C@H](CO)[C@@H](O)[C@H](O)[C@@H]1O
inactive: [5] | [6] | [7] | [8] | [13]

O=C(O)/C=C/c1ccc(O)c(O)c1
inactive: [10] | [1] | [2] | [4] | [5] | [6] | [7] | [8] | [13]

OCC1NCC(O)C(O)C1O (stereo not given)
inactive: [2] | [5] | [6] | [7] | [8]

NO
active: [3] 6 nM
inactive: [10] | [1] | [2] | [5] | [6] | [7] | [8]

CCCCCC(=O)CC
inactive: [5] | [6] | [7] | [8] | [13]

NC1CONC1=O (stereo not given)
inactive: [2] | [5] | [6] | [7] | [8]

C=C/C(C)=C/C/C=C(\C)CCC=C(C)C
inactive: [5] | [6] | [7] | [8] | [13]

O=c1cc(-c2ccc(O)c(O)c2)oc2cc(O)cc(O)c12
inactive: [9] | [5] | [6] | [7] | [8] | [13]
active: [14] 15.8 µM

C=C(C)[C@@H]1CC=C(C=O)CC1
inactive: [5] | [6] | [7] | [8]

c1ccc2c(c1)-c1cccc3cccc-2c13
inactive: [15] > 92 µM | [16] > 92 µM | [17] > 92 µM | [18] > 92 µM | [19] > 92 µM | [20] | [14] | [11] | [5] | [6] | [7] | [8]

CN1[C@@H](CC(=O)c2ccccc2)CCC[C@H]1C[C@H](O)c1ccccc1
inactive: [2] | [12] | [4] | [5] | [6] | [7] | [8]

CC(=O)/C(C)=N/O
inactive: [2] | [5] | [6] | [7] | [8]

CC(/C=C/c1cccc(Oc2ccc(F)cc2)c1)N(O)C(N)=O (stereo not given)
inactive: [2] | [4] | [5] | [6] | [7] | [8]

COc1ccc2c(c1)CCC1C2CC[C@@]2(C)C1CC[C@@H]2NCCCCCCN1C(=O)C=CC1=O (stereo not given in full)
inactive: [2] | [12] | [4] | [5] | [6] | [7] | [8]
active: [3] 50100 nM

Cn1c(=O)c2c(nc(/C=C/c3cccc(Cl)c3)n2C)n(C)c1=O
inactive: [2] | [4] | [5] | [6] | [7] | [8]

CCCCCCCCCCCCCCCCCCOC[C@H](COP(=O)([O-])OCC[N+](C)(C)C)OC
inactive: [2] | [4] | [5] | [6] | [7] | [8]

CN(C)CCC(c1ccc(Cl)cc1)c1ccccn1 (stereo not given)
inactive: [2] | [4] | [5] | [6] | [7] | [8]

C=CCN1CCc2c(cc(O)c(O)c2Br)[C@@H](c2ccccc2)C1
inactive: [2] | [4] | [5] | [6] | [7] | [8]

O=C(O)CNC(=O)C(CS)Cc1ccccc1 (stereo not given)
inactive: [2] | [12] | [4] | [5] | [6] | [7] | [8]

COC(=O)[C@H]1[C@H]2C[C@H]3c4[nH]c5ccccc5c4CCN3C[C@H]2CC[C@@H]1O
inactive: [2] | [4] | [5] | [6] | [7] | [8]

Cc1cccc(C)c1OCC(N)C(C)C (stereo not given)
inactive: [2] | [4] | [5] | [6] | [7] | [8]

S=C(S)OC1CC2CC1C1CCCC21 (stereo not given)
inactive: [2] | [4] | [5] | [6] | [7] | [8]

CC(=O)C(C)=O
inactive: [10] | [1] | [2] | [3] | [4] | [5] | [6] | [7] | [8]

N[C@@H](Cc1ccc(F)cc1)C(=O)O
inactive: [2] | [4] | [5] | [6] | [7] | [8]

O=C(O)C1CN(CCCP(=O)(O)O)CCN1 (stereo not given)
inactive: [2] | [4] | [5] | [6] | [7] | [8]
